The text below walks through data of PubChem BioAssay (NCI).

Some test systems named below: SK-MEL-2 melanoma; EKVX NSCLC; SN12C renal; UO-31 renal; TK-10 renal; ACHN renal; CAKI-1 renal; A498 renal; CCRF-CEM leukemia; MOLT-4 leukemia.
Common to all, as to assay: NCI-60 one-dose screen, 48 h (100 = growth as untreated, 0 = no growth, -100 = all killed)
What all share (details): 10 µM unless noted

This is part of a sample that, as a whole, favours compounds with a hit. Of some 83,000 tested, about 20% had one in any assay.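 Single-concentration screen, 48 h exposure, 96-well plates. Endpoint: percent growth. Below 10 = active.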 Values without a mark were called inactive. Active and inactive are the calls of the source.

In the case of `CC(C)CN1CC(C(=O)Nc2ccc3c(c2)-c2ccccc2C3)CC1=O` (stereo not given), the growth with SK-MEL-2 melanoma was 81.8% [50 µM]; in the experiment on EKVX NSCLC, 70.8% [50 µM]; in the experiment on SN12C renal it was 72.5% [50 µM]; in the experiment with UO-31 renal it was 43.7% [50 µM]; in the experiment with TK-10 renal, 87.2% [50 µM]; in the experiment with ACHN renal, 64.8% [50 µM]. The growth in the experiment on CAKI-1 renal is 62.5% [50 µM]; with A498 renal it was 85.8% [50 µM]; with CCRF-CEM leukemia, 74.5% [50 µM]; in the experiment on MOLT-4 leukemia, 61.8% [50 µM].
Consider `Cc1ccc(Nc2nc(-c3ccc(F)cc3)c(C#N)c(=O)n2C)cc1`, for which the growth in the experiment on SK-MEL-2 melanoma was 70.8%; in the experiment with EKVX NSCLC, 54.6%; in the experiment on SN12C renal, 62.9%; in the experiment on UO-31 renal, 44.8%; in the experiment on TK-10 renal, 55.4%; in the experiment with ACHN renal it was 63%. Further, the growth in the experiment on CAKI-1 renal was 59.3%; in the experiment on A498 renal, 42.7%; in the experiment with CCRF-CEM leukemia, 98.8%; in the experiment with MOLT-4 leukemia it was 81.5%.
As to `COc1ccc(Cl)cc1Nc1nc(C(F)(F)F)ccc1C(=O)N/N=C/c1ccccc1Cl`, the growth is -7.25% (active) in the experiment on SK-MEL-2 melanoma; -0.149% (active) in the experiment with EKVX NSCLC; 0.596% (active) in the experiment on SN12C renal; 2.9% (active) in the experiment with UO-31 renal; 15.6% in the experiment with TK-10 renal; 3.39% (active) in the experiment with ACHN renal. The growth was 11.5% in the experiment on CAKI-1 renal, 28.1% in the experiment on A498 renal, 7.11% (active) with CCRF-CEM leukemia and 3.07% (active) in the experiment on MOLT-4 leukemia.
Turning to `CCNC(=O)Oc1ccc(/C(=C(/C)Cc2ccc(OC)cc2)c2ccc(OCCN3CCCCCC3)cc2)cc1`, the growth is 87% in the experiment on SK-MEL-2 melanoma; 71.3% in the experiment on EKVX NSCLC; 69.2% in the experiment on SN12C renal; 52.9% in the experiment on UO-31 renal; 84.2% in the experiment with TK-10 renal; 94.2% in the experiment with ACHN renal. Besides, the growth with CAKI-1 renal is 82.5%; in the experiment on A498 renal, 70.5%; in the experiment with CCRF-CEM leukemia, 41.6%; in the experiment on MOLT-4 leukemia, 35.2%.
As to `O=C(N/N=C/c1ccc(O)cc1O)c1ccc(Nc2ccnc(C(F)(F)F)c2)cc1`, the growth with SK-MEL-2 melanoma is 73.3%; with EKVX NSCLC, 41.4%; with SN12C renal, 38.5%; in the experiment with UO-31 renal, 46.1%; in the experiment on TK-10 renal, 63.3%; with ACHN renal it was 37.9%. The growth was 34.9% in the experiment on CAKI-1 renal, 74.7% in the experiment with A498 renal, 29.1% with CCRF-CEM leukemia and 73.7% in the experiment on MOLT-4 leukemia.
As for `COc1ccc(C2=NN(C(=O)c3cc(OC)c(OC)c(OC)c3)C(c3ccc(N(C)C)cc3)C2)cc1` (stereo not given), the growth in the experiment with SK-MEL-2 melanoma was 66.5%; in the experiment with EKVX NSCLC it was 35.6%; in the experiment with SN12C renal, 31.3%; in the experiment on UO-31 renal, 19.4%; in the experiment with TK-10 renal it was 56.5%; in the experiment with ACHN renal, 25.8%. The growth was 39.1% with CAKI-1 renal, -1.92% (active) with A498 renal, 26.7% in the experiment on CCRF-CEM leukemia and 18.9% with MOLT-4 leukemia.
With `COc1ccc(Nc2ncc(C(N)=O)c(NCCCNC(=O)C3CCC3)n2)cc1`, the growth was 51.8% in the experiment on SK-MEL-2 melanoma; 96.2% with EKVX NSCLC; 30.9% in the experiment with SN12C renal; 2.37% (active) in the experiment with UO-31 renal; 34.4% in the experiment with TK-10 renal; 44.9% in the experiment with ACHN renal. The growth in the experiment with CAKI-1 renal is 34.7%; in the experiment with A498 renal, 105%; with CCRF-CEM leukemia, 43.7%; in the experiment with MOLT-4 leukemia, 38.7%.
With `O=C(N=Nc1c(O)[nH]c2ccccc12)Nc1ccc(Cl)cc1`, the growth in the experiment with SK-MEL-2 melanoma was 99.7%; in the experiment on EKVX NSCLC, 86.5%; with SN12C renal, 97.1%; in the experiment with UO-31 renal it was 69.2%; in the experiment with TK-10 renal, 101%; with ACHN renal, 80.5%. For the same molecule, the growth in the experiment on CAKI-1 renal was 89.2%; in the experiment on A498 renal, 77.6%; with CCRF-CEM leukemia it was -8.91% (active); in the experiment on MOLT-4 leukemia, 87.3%.
`CCN(CC)c1ccc(/C=C\c2cc(C)c3cc(C)ccc3n2)cc1`: the growth is 14.4% in the experiment with SK-MEL-2 melanoma; 61.6% in the experiment on EKVX NSCLC; 45.1% with SN12C renal; 26.6% with UO-31 renal; 54.8% in the experiment on TK-10 renal; 38.8% with ACHN renal. The growth was 28.5% in the experiment with CAKI-1 renal, 18.2% with A498 renal, 34.1% with CCRF-CEM leukemia and 40.2% with MOLT-4 leukemia.
For the molecule `O=C1/C(=C/c2ccc(Br)cc2)COc2ccc(O)c(O)c21`, the growth in the experiment on SK-MEL-2 melanoma was 47.2%; in the experiment on EKVX NSCLC, 23.2%; in the experiment on SN12C renal it was -41.1% (active); with UO-31 renal, -99.2% (active); in the experiment on TK-10 renal it was 4.99% (active); in the experiment with ACHN renal it was -84.2% (active). The growth in the experiment with CAKI-1 renal was -36% (active); with A498 renal, 98.9%; with CCRF-CEM leukemia, -6.17% (active); with MOLT-4 leukemia it was -9.5% (active).
Consider `COc1cccc(NC(=O)c2cccc(C3CCc4c(cc(OC)c(OC)c4OC)O3)c2)c1` (stereo not given), for which the growth in the experiment on SK-MEL-2 melanoma was 65.5%; in the experiment on EKVX NSCLC, 69.1%; with SN12C renal it was 55.2%; in the experiment on UO-31 renal, 34.5%; in the experiment with TK-10 renal it was 74.5%; with ACHN renal it was 66.8%. Besides, the growth was 80.3% with CAKI-1 renal, 30.2% in the experiment on A498 renal, 22.1% with CCRF-CEM leukemia and 7.7% (active) in the experiment on MOLT-4 leukemia.
Turning to `O=C(CBr)CN1C(=O)c2ccccc2C1=O`, the growth is 108% with SK-MEL-2 melanoma; 107% with EKVX NSCLC; 109% with SN12C renal; 88.8% in the experiment on UO-31 renal; 100% in the experiment on TK-10 renal; 104% in the experiment with ACHN renal. The growth in the experiment on CAKI-1 renal is 98.6%; with A498 renal it was 88.2%; in the experiment with CCRF-CEM leukemia, 111%; in the experiment with MOLT-4 leukemia, 104%.
Turning to `Cc1[nH]c(C(=O)Nc2ccc(C(N)=O)cc2NC(C)C)c(Cl)c1Cl`, the growth in the experiment with SK-MEL-2 melanoma was 101%; in the experiment with EKVX NSCLC, 87%; with SN12C renal, 105%; in the experiment with UO-31 renal, 66%; in the experiment on TK-10 renal, 120%; in the experiment on ACHN renal it was 96.5%. The growth in the experiment with CAKI-1 renal is 94.1%; in the experiment with A498 renal, 69.7%; with CCRF-CEM leukemia it was 94.2%; in the experiment with MOLT-4 leukemia, 86%.
